# Assay outcomes: PubChem, National Center for Advancing Translational Sciences (NCATS)
# Hits are enriched below; roughly 11% of the tested compounds scored in any of these assays.
# L3MBTL1 inh: L3MBTL1 (human) inhibition; Q9Y468; AID 485360; AlphaScreen L3MBTL1–H3K9me1 peptide binding; 230,000 compounds, 0.66% hits; Potency, µM (highest dose often 57.1 µM), inactives show at the highest dose activity, negative = inhibition, most hits filed as inhibitors; also: potency is read from the fitted curve at half-maximal effect; % is scaled to controls: 0 for no effect and ±100 for the full control effect; nearly all actives have a fitted effect of over 60% in size
#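 L3MBTL1 50 nM + b-AHA-H3(1-15)K9me1 75 nM, 30 min RT; compound added, 30 min RT; streptavidin donor/Ni-chelate acceptor beads 10 ug/mL each final, 30 min RT dark; AlphaScreen read.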
# HP1b binding inh: HP1-beta chromodomain-methylated histone interaction inhibition; 390,000 compounds, 0.56% hits; AID 540317; AlphaScreen HP1-beta / biotin-H3K9me3 peptide binding; Potency, µM (highest dose often 114 µM), for the others: at the highest dose activity change, negative = inhibition, usual class: inhibitors; also: potency is read from the fitted curve at half-maximal effect; nearly all actives have a fitted effect of over 70% in size
#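 Compound inhibition of the preformed complex between 50 nM HP1-beta and 50 nM biotinylated H3K9me3 peptide was read by AlphaScreen. Buffer was PBS pH 7.4 with 0.01% Tween-20. Incubations ran 30 min at room temperature, with 10 ug/mL donor/acceptor beads.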
# G9a block: G9a (human) methyltransferase inhibition; G9a H3K9 monomethylation, AlphaScreen, 2 h; Potency, µM (top dose mostly 102 µM), without a hit: top-dose activity, negative = inhibition, most hits filed as inhibitors; 350,000 compounds, 8.8% hits; AID 504332; also: potency is read from the fitted curve at half-maximal effect; % is scaled to controls: 0 for no effect and ±100 for the full control effect; nearly all actives have a fitted effect of over 75% in size
#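 G9a (20 nM) was preincubated 15 min with compound, then reacted 2 h at room temperature with 500 nM biotin-H3K9 peptide and 20 µM SAM. Monomethyl-H3K9 detected by AlphaScreen using anti-H3K9me1 antibody.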
# JMJD2A Tudor inh: blocks the human JMJD2A Tudor domain; O75164; 390,000 compounds, 4.4% hits; AlphaScreen JMJD2A-Tudor / H3K4me3 peptide binding; AID 504339; Potency, µM (series often up to 114 µM), inactives show at the top dose activity change, negative = inhibition, most hits filed as inhibitors; also: potency is read from the fitted curve at half-maximal effect; % is scaled to controls: 0 for no effect and ±100 for the full control effect; nearly all actives have a fitted effect of over 50% in size
# PI5P4K alpha inh: blocks human PI5P4K alpha kinase activity | P48426 | PI5P4Kalpha enzyme, ADP-Glo luminescence, 60 min; hits give low values | max response, % | 330,000 compounds, 1.2% hits; active = max response of -50% or lower; inconclusive = between -30% and -50%; inactive = -30% or higher; also: value at the top dose of about 77 µM; % is scaled to controls: 0 for no effect and ±100 for the full control effect
#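 Luminescence from ADP-Glo served as readout of PI5P4Kalpha activity in a qHTS format. Reaction: enzyme, substrate, compound, ATP at 5 microM final, 60 min at RT.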
# BAZ2B block: BAZ2B (human) inhibition | 360,000 compounds, 4.4% hits | AlphaScreen BAZ2B-H3K14Ac peptide displacement | Potency, µM (top dose mostly 114 µM), without a hit: at the highest dose activity change, negative = inhibition, hits mostly inhibitors | AID 504333 | Q9UIF8; also: potency is read from the fitted curve at half-maximal effect; % is scaled to controls: 0 for no effect and ±100 for the full control effect; nearly all actives have a fitted effect of over 60% in size
#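 BAZ2B (50 nM) with biotin-H3(5-23)K14Ac peptide (50 nM) in PBS pH 7.4, 0.01% Tween-20, preformed 30 min, then compound 30 min at room temperature; top concentration 110uM. AlphaScreen streptavidin donor/nickel chelate acceptor beads (10 ug/mL final), 20 min dark, signal read.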
# * = called active by the depositor; ? = inconclusive; nt = not tested or not shown; [ ] = dose if it differs, or a comment. Unless noted, calls follow the shape of the dose curve; as a rule, active = well fitted inhibition curve with a large enough effect; inconclusive = small, poorly fitted or top-dose-only effect; inactive = no such curve, though single readings can be large or run the other way.
SMILES,L3MBTL1 inh,HP1b binding inh,G9a block,JMJD2A Tudor inh,PI5P4K alpha inh,BAZ2B block
O=C(Nc1cccc([N+](=O)[O-])c1)c1cc2ccccc2cc1O,?,36%,?,-7%[11.4 µM],-19,50µM*
O=C(Nc1ccc2oc(-c3cccnc3)nc2c1)c1ccco1,0%,35%,50µM*,-13%,-15,-32%
O=C(NCc1n[nH]c(=S)n1-c1ccc([N+](=O)[O-])cc1)c1ccc(S(=O)(=O)N2CCOCC2)cc1,nt,22%,7.1µM*,56µM*,0,-7%
O=C(COc1cccnc1[N+](=O)[O-])c1ccc(Cl)s1,?,?,nt,40µM*,-86*,40µM*
CCOC(=O)c1ccccc1NC(=O)c1sc2nc3n(c(=O)c2c1C)CCCCC3,nt,23%,5%[59 µM],-10%,nt,-2%
CCC(CC)c1nnc(NC(=O)CS(=O)(=O)Cc2ccccc2)s1,nt,23%,nt,-8%,6,nt
O=C(Nc1ccc(Br)cn1)c1cccc(C(=O)Nc2ccc(Br)cn2)c1,nt,63%,20%,89µM*,-3,-1%
Cc1cccc(-c2nsc(SCC(=O)NCC3CCCO3)n2)c1 (stereo not given),-6%,-10%,18µM*,-2%,3,-15%
Fc1ccccc1-c1cc2ncccc2cn1,8%,46%,-4%[0.501 µM],?,0,56µM*
COc1cc(Nc2cc(C)nc3ncnn23)cc(OC)c1,-1%,36%,?,-12%,-6,12%
CCc1cccc(CC)c1NC(=O)Cn1nnc2sc3c(c2c1=O)CCCC3,nt,33%,17%[59 µM],-12%,nt,-1%
CN(CCN(C)C(C)(C)C)C(=O)C(c1ccccc1)c1ccccc1,-2%,?,?,20µM*,7,?
Nc1c(C(=O)CSc2ncccn2)c(=O)[nH]c(=O)n1C1CC1,0%,18%,?,-23%,-13,4%
CCC(=O)OCOc1ccc(/C=C2/CCC(CN(C)C)C2=O)cc1 (stereo not given),nt,?,nt,89µM*,-14,nt
COc1ccc(CNC(=O)C2CCCN2S(=O)(=O)c2ccc(F)cc2)cc1 (stereo not given),-1%,36%,-7%,9%,4,-33%
Brc1ccc(CN2CCc3nc(N4CCN(c5ncccn5)CC4)ncc3C2)cc1,nt,-32%,?,45µM*,nt,50µM*
COc1ccc(CNC(=O)c2ccc3nc(C(C)C)oc3c2)cc1OC,nt,14%[57 µM],4%[59 µM],-15%,nt,-3%
COc1cc(/C=C2/C(=O)c3cccc([N+](=O)[O-])c3C2=O)c(Br)cc1O,-15%,25µM*,10µM*,18µM*,-60*,20µM*
c1ccc(-c2ccc(-c3nc(-c4ccccn4)no3)cc2)cc1,nt,77%,8%[12.7 µM],-2%,nt,11%
OC(C#CCN1CCCC1)(c1ccccc1)c1ccccc1,nt,8%,-11%[12.7 µM],-14%,-5,-4%
O=C(CSc1nc(-c2ccccc2)nc2c1Cc1ccccc1O2)N1CCCCC1,nt,46%,6%[59 µM],-8%,nt,-22%
CC(=O)N1CCC2(CC1)CCN(c1ccc(-c3ccccc3)cc1)CC2,nt,nt,-1%[12.7 µM],nt,nt,nt
S=c1[nH]nc(COc2ccc(Cl)cc2)n1Cc1ccco1,nt,?,3.5µM*,?,-13,?
CN(C(=O)CSc1cn(CC(=O)N2CCCC2)c2ccccc12)c1ccccc1,nt,30%,-1%[59 µM],4%,nt,-19%
CCOC(=O)C1CCN(C2=NC(=O)/C(=C/c3ccc(O)cc3)S2)CC1,nt,-23%,40µM*,-5%,1,-21%
CSc1cccc(Nc2cc(C(=O)NCCCN(C)c3ccccc3)c3ccccc3n2)c1,nt,18%,-31%[59 µM],?,nt,-18%
CCN(CC)c1ccc(NC(=O)CCCN2C(=O)C(c3ccccc3)Oc3cccnc32)c(C)c1 (stereo not given),nt,15%,2.8µM*,-21%,nt,-39%
O=C1CN(C(=O)c2cccc(Br)c2)C(c2ccccc2)c2cc(Cl)ccc2N1 (stereo not given),nt,19%,?,-31%,nt,-22%
CC(C(=O)N(C)C1CCS(=O)(=O)C1)N1C(=O)/C(=C/c2ccc(F)cc2)SC1=S (stereo not given),nt,-14%,?,-32%,?,?
